Results: PubChem BioAssay AID588477 (NMMLSC, 2011)
Calls of active or inactive are those of the source.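 How the source made its calls: active means valid curve fit with half-effect dose at most 10 µM and total binding change across doses of 30 points or more; inactive means the rest.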

These compounds were tested on Rho wt (assay: small GTPase nucleotide-binding inhibition, multiplex panel – biochemical, round 1 SAR, Mg buffer, multiplex flow cytometry, selectivity assay for Cdc42 probe extension project, SAR follow-up (AID 588477)). Conditions: GST-GTPase beads, Bodipy-GTP binding; series mostly up to 100 µM.

outcome, inactive:
COc1ccc(C2CC(c3ccccc3)=NN2c2ccc(S(N)(=O)=O)cc2)cc1 (stereo not drawn)
NS(=O)(=O)c1ccc(N2N=C(c3ccccc3)CC2c2ccccc2)cc1 (stereo not drawn)
O=C(C#Cc1ccccc1)c1cccc([N+](=O)[O-])c1
